This note sets out measurements from PubChem BioAssay (NCATS).

Inconclusive results are not listed. Unmarked numbers belong to inactive results. The source made the active and inactive calls. Calls follow the shape of the dose curve; as a rule, active = well fitted curve in the direction sought with a large enough effect; inconclusive = small, poorly fitted or top-dose-only effect, or another doubt; inactive = no such curve, though single readings can be large; an effect the other way counts as inactive or inconclusive.

The target of experiment [1] is Cellular tumor antigen p53 (Homo sapiens) (UniProt P04637). The experiment can be described thus: Primary qHTS for small molecule compounds that upregulate eGFP-tagged delta133p53alpha (in N-terminal) cells. (AID 2060322). Also: nearly all actives have a fitted effect of over 75% in size. Also: potency is read from the fitted curve at half-maximal effect.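 As to activation: series mostly up to about 56 µM; 0% = DMSO vehicle and 100% = reference activator.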 The following applies: NCI-H358 eGFP-delta133p53alpha fluorescence, 24 h; activation: stronger effect = higher value. A digest of the protocol: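 NCI-H358 cells pre-induced 24 h with 10 ng/ml doxycycline to express N-terminal eGFP-delta133p53alpha, then dosed 24 h at 37C without doxycycline; fixed, Hoechst-stained, GFP intensity by laser scanning cytometry, normalized to DMSO (0%) and 57.5 uM 5-azacytidine (100%).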
Cellular tumor antigen p53 (Homo sapiens), sequence (P04637 whole entry, looked up): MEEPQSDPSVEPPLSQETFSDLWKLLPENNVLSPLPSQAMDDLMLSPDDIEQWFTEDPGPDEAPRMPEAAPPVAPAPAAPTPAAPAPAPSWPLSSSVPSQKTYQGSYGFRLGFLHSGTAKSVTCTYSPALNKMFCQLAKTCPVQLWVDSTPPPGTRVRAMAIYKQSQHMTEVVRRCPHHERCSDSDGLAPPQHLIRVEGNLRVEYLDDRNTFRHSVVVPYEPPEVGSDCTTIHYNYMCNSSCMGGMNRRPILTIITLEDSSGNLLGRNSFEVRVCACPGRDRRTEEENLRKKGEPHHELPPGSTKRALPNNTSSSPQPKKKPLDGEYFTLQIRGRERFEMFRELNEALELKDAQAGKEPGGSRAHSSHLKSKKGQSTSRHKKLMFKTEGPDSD
On the technique in general: Quantitative high-throughput screening tests each substance at several concentrations.

The target in experiment [2] is Aldehyde dehydrogenase, mitochondrial (Homo sapiens) (UniProt P05091). The experiment can be described thus: qHTS for Inhibitors of the Aldehyde Dehydrogenase Family (ALDH2) Primary screen (AID 2061308).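 Also: plate controls were vehicle for no effect and reference inhibitor for full effect; nearly all actives have a fitted effect of over 55% in size.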
Experiment [3] has as its target Retinaldehyde dehydrogenase 3 (Homo sapiens) (UniProt P47895). Kind of experiment: qHTS for Inhibitors of the Aldehyde Dehydrogenase Family (ALDH1A3) Primary screen (AID 2061315).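 Also: plate controls were DMSO vehicle for no effect and reference inhibitor for full effect.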

As for `CCCCn1ccc(N2CCC(c3ccccc3)CC2)c(Cl)c1=O`, the activation in experiment [1] was -2.33%. Besides, the Potency result in experiment [2] and in experiment [3] was “inactive” each time.
Turning to `CCC(=O)O[C@H]1C(C)(C)[C@H]([C@@H](O)C(=O)OC)[C@]2(C)C(=O)[C@@]1(O)[C@H]1O[C@]13C1CC(=O)O[C@@H](c4ccoc4)[C@]1(C)CCC32` (some centres undefined), the activation in experiment [1] was -20.6%. Further, the Potency result in experiment [2] and in experiment [3] was “inactive” throughout.
For `CC1(C)CC2C(O)c3cocc3CC(C)(O)C2C1` (centres undefined), in experiment [1], the activation is -8.04%. Moreover, the Potency result in experiment [2] and in experiment [3] was “inactive” throughout.
Consider `CC1CC2OC3(OC2C(C)(C)O)C1C1(C)CCC24CC25CCC(O[C@@H]2OC[C@@H](O)[C@H](O)[C@H]2O)C(C)(C)C5CC=C4C1(C)C3O` (some centres undefined), for which, in experiment [1], the activation is -18.8%. Moreover, the Potency entry in experiment [2] and in experiment [3] was “inactive” throughout.
In the case of `O=S(=O)(O)c1ccc(Nc2ncnc3c2ncn3[C@@H]2O[C@H](CO)[C@@H](O)[C@H]2O)cc1`, in experiment [1], the activation was -3%. Besides, the Potency result in experiment [2] and in experiment [3] was “inactive” in each case.
As to `COC(=O)CC(O)CC(O)/C=C/c1c(C)ccc2c1C(O)CC(C)C2` (centres undefined), the activation in experiment [1] was -14.5%. Besides, the Potency entry in experiment [2] and in experiment [3] was “inactive” each time.
As to `CCOc1ccc2nc(SCCN3CCOCC3)[nH]c2c1`, in experiment [1], the activation is -7.64%. The Potency entry in experiment [2] and in experiment [3] was “inactive” throughout.
Regarding `CN1CCc2nc(C(=O)N[C@@H]3C[C@@H](C(=O)N(C)C)CC[C@@H]3NC(=O)C(=O)Nc3ccc(Cl)cn3)sc2C1`, in experiment [1], the activation is 1.91%. Moreover, the Potency entry in experiment [2] and in experiment [3] was “inactive” in each case.
Consider `COc1ccc(/C=C/C(=O)O[C@@H]2[C@@H](O)[C@H](C)O[C@@H](O[C@H]3[C@@H]4C=CO[C@@H](O[C@H]5O[C@@H](CO)[C@H](O)[C@@H](O)[C@@H]5O)[C@@H]4[C@@]4(CO)O[C@@H]34)[C@@H]2OC(C)=O)cc1`, for which the activation in experiment [1] is -12.5%. Besides, the Potency result in experiment [2] and in experiment [3] was “inactive” in each case.
`Cc1[nH]c2ccccc2c1CCNC(=O)c1ccccc1F`: the activation in experiment [1] was -0.477%. The Potency result in experiment [2] and in experiment [3] was “inactive” throughout.
Consider `C=C1CCC2[C@@](C)(C=O)CCC[C@]2(C)[C@H]1CC/C(C)=C/CO` (some centres undefined), for which the activation in experiment [1] is 18.3%. In addition, the Potency result in experiment [2] and in experiment [3] was “inactive” throughout.
For the compound `C[C@H]1[C@@H](O)[C@H](O)C2[C@]3(C)C([C@@H](O)[C@H]4OC(=O)[C@@H]1[C@@]24C)[C@](C)(O)C=C[C@H]3O[C@@H]1O[C@H](CO)[C@@H](O)[C@H](O)[C@H]1O` (some centres undefined), the activation in experiment [1] is 0.893%. Besides, the Potency entry in experiment [2] and in experiment [3] was “inactive” each time.
For the compound `C=C1C(=O)OC2/C=C(\C)CC/C=C(\C)CC(OC(C)=O)C12` (centres undefined), the Potency in experiment [1] was 26.9 µM (active). Moreover, the Potency result in experiment [2] and in experiment [3] was “inactive” each time.
Consider `Cc1c(N2C(=O)c3ccc(C(=O)O)cc3C2=O)c(=O)n(-c2ccccc2)n1C`, for which the activation in experiment [1] is -5%. The Potency entry in experiment [2] and in experiment [3] was “inactive” throughout.
`C=C1CC(=O)C2OC2(C)CC2OC(=O)C(=C)C2C(O)C1OC(=O)/C(C)=C\C` (centres undefined): in experiment [1], the Potency was 16.6 µM (active). Further, the Potency result in experiment [2] and in experiment [3] was “inactive” each time.
As for `Cc1ccccc1C(=O)N1CC/C(=N\OS(=O)(=O)O)c2ccc(Cl)cc21`, the activation in experiment [1] is -1.67%. Besides, the Potency entry in experiment [2] and in experiment [3] was “inactive” in each case.
As to `CCC(C)/C=C(C)/C=C/C1=CC2=C(Cl)C(=O)C(C)(OC(C)=O)C(=O)C2=CN1CCCCC(N)C(=O)O` (centres undefined), the activation in experiment [1] was -16.8%. Also, the Potency entry in experiment [2] and in experiment [3] was “inactive” throughout.
Turning to `CCC(C)(OC(C)=O)C(=O)O[C@H]1[C@H](OC(C)=O)[C@]2(CO)[C@H](O)[C@H](O)[C@]3(C)C(=CCC4[C@@]5(C)CC[C@H](O[C@@H]6O[C@H](C(=O)O)[C@@H](O)[C@H](O[C@@H]7OC[C@H](O)[C@H](O[C@@H]8OC[C@H](O)[C@H](O)[C@H]8O)[C@H]7O)[C@H]6O[C@@H]6O[C@H](CO)[C@@H](O)[C@H](O)[C@H]6O)C(C)(C)C5CC[C@]43C)[C@@H]2CC1(C)C` (some centres undefined), the Potency in experiment [1] was 3.2 µM (active). In addition, the activity change, negative = inhibition is -13.5% [at 11.2 µM] in experiment [2] and 11.4% [at 11.2 µM] in experiment [3].
`COc1c(CCC(=O)O)cccc1O[C@@H]1O[C@H](CO)[C@@H](O)[C@H](O)[C@H]1O`: in experiment [1], the activation is -4.58%. For the same compound, the Potency result in experiment [2] and in experiment [3] was “inactive” each time.
With `C[C@@H]1C[C@H](C)CN(CCC(=O)Nc2ccc(Br)cc2)C1`, the activation in experiment [1] was 13.4%. Moreover, the Potency entry in experiment [2] and in experiment [3] was “inactive” in each case.
Turning to `C=C1C(=O)OC2/C=C(\C)CC/C=C(\C=O)C(OC)C(OC(=O)C(C)CC)C12` (centres undefined), the Potency in experiment [1] is 16.6 µM (active). Moreover, the Potency entry in experiment [2] and in experiment [3] was “inactive” in each case.
On to `CC(=O)C12OC(C)(C)OC1CC1C3CCC4=CC(=O)C=CC4(C)C3(F)C(O)CC12C` (centres undefined), for which, in experiment [1], the activation was -9.67%. Besides, the Potency entry in experiment [2] and in experiment [3] was “inactive” throughout.
For `COc1c(OC2OC(CO)C(O)C(O)C2O)ccc(O)c1C(=O)OCc1ccccc1O[C@@H]1O[C@H](CO)[C@@H](O)[C@H](O)[C@H]1O` (some centres undefined), the activation in experiment [1] is 3.82%. Also, the Potency entry in experiment [2] and in experiment [3] was “inactive” each time.
